This note sets out measurements from PubChem BioAssay (NCATS).

Each structure is given as a SMILES string. Records with an inconclusive call do not appear. Active and inactive are the calls of the source. Calls come from the whole dose curve; as a rule, active = well fitted curve in the direction sought with a large enough effect; inconclusive = small, poorly fitted or top-dose-only effect, or another doubt; inactive = no such curve, though single readings can be large; an effect the other way counts as inactive or inconclusive.

The nature of assay [1]: qHTS of pediatric cancer cell lines to identify multiple opportunities for drug repurposing: Primary screen for LAN-5 cells (AID 1347100). The method, boiled down:
(§1)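 Cells (500-1,000/well) rested 5 h, then received compounds for 48 h; metabolically active cells were measured by CellTiter-Glo luminescence. Final concentrations spanned up to 46 µM (MIPE, 11-point) or 0.59 nM-46 µM (NPC, 8-point) in primary screens, 11-point in follow-ups.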

The nature of assay [2]: qHTS of pediatric cancer cell lines to identify multiple opportunities for drug repurposing: Primary screen for BT-12 cells (AID 1347101). Note: nearly all actives have a fitted effect of over 25% in size. A digest of the protocol:
as §1

Assay [3] is described as follows: qHTS of pediatric cancer cell lines to identify multiple opportunities for drug repurposing: Primary screen for Rh18 cells (AID 1347102). Note: nearly all actives have a fitted effect of over 65% in size. The method, boiled down:
as §1
(In general: In qHTS, concentration-response curves come from the screen itself.)

Assay [4] in a line: qHTS of pediatric cancer cell lines to identify multiple opportunities for drug repurposing: Primary screen for OHS-50 cells (AID 1347103). Note: nearly all actives have a fitted effect of over 40% in size. A digest of the protocol:
as §1

Assay [5] is described as follows: qHTS of pediatric cancer cell lines to identify multiple opportunities for drug repurposing: Primary screen for MG 63 (6-TG R) cells (AID 1347105). Note: nearly all actives have a fitted effect of over 50% in size. The method, boiled down:
(§2)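 Primary screen of approved and investigational compounds on cells in growth media at 37 degrees C, 5% CO2. MIPE set at 11-point and NPC set at 8-point dilutions; viability scored by ATP-based luminescence at 48 hours.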

A short description of assay [6]: qHTS of pediatric cancer cell lines to identify multiple opportunities for drug repurposing: Primary screen for control Hh wild type fibroblast cells (AID 1347106). Note: nearly all actives have a fitted effect of over 55% in size. A digest of the protocol: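 Viability after 48 h compound treatment at 37C, 500-1,000 cells/well, read as ATP luminescence with CellTiter-Glo. Primary screens used 11-point (MIPE, 0.78 nM-46 µM) or 8-point (NPC, 0.59 nM-46 µM) final concentrations; follow-up screens used 11-point dilutions.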

Assay [7] in a line: qHTS of pediatric cancer cell lines to identify multiple opportunities for drug repurposing: Primary screen for Rh30 cells (AID 1347107). Note: nearly all actives have a fitted effect of over 75% in size. The method, boiled down: as §1
Assay [8] in a line: qHTS of pediatric cancer cell lines to identify multiple opportunities for drug repurposing: Primary screen for Rh41 cells (AID 1347108). Note: nearly all actives have a fitted effect of over 70% in size. The method, boiled down:
as §2

A short description of assay [9]: qHTS of pediatric cancer cell lines to identify multiple opportunities for drug repurposing: Confirmatory screen for NB1643 cells (AID 1347109). Note: nearly all actives have a fitted effect of over 45% in size. A digest of the protocol: as §1
Assay [10] can be described thus: qHTS of pediatric cancer cell lines to identify multiple opportunities for drug repurposing: Primary screen for RD cells (AID 1347104). Note: nearly all actives have a fitted effect of over 55% in size. A digest of the protocol: as §2
Potency is the fitted concentration of half-maximal effect.

For the compound `CCCCCCCCCCCCCCCC(=O)OC(C)C`, the Potency result in [1], in assay [2], in [3], in [4], in [5] and in assay [6] was “inactive” each time. For the same compound, the Potency result in assay [7] and in [8] was “inactive” in each case.

With `Nc1c(CC(=O)O)cccc1C(=O)c1ccc(Br)cc1`, the Potency entry in [1], in assay [2], in assay [3], in assay [4], in assay [5] and in assay [6] was “inactive” each time. Further, the Potency entry in assay [7] and in assay [8] was “inactive” each time.

As for `N=C1N=C(N)c2cc3ccccc3cc21`, the Potency in assay [1] is 24.3 µM (active); in assay [2], 25.2 µM (active); in assay [3], 48.6 µM (active); in assay [4], 17.8 µM (active); in assay [5], 24.3 µM (active); in [8], 30.6 µM (active). The Potency in assay [9] was 33.9 µM (active).

On to `O=C(O)c1ccccc1Nc1cccc(C(F)(F)F)c1`, for which the Potency result in [1], in assay [2], in assay [3], in assay [4], in assay [5] and in assay [6] was “inactive” in each case. The Potency result in assay [7] and in [8] was “inactive” each time.

As for `COc1cccc2c1C(=O)c1c(O)c3c(c(O)c1C2=O)C[C@@](O)(C(=O)CO)C[C@@H]3O[C@H]1C[C@H](N)[C@H](O[C@@H]2CCCCO2)[C@H](C)O1`, the Potency in assay [1] is 0.266 µM (active); in [2], 1.55 µM (active); in assay [3], 15 µM (active); in assay [4], 0.777 µM (active); in assay [5], 0.841 µM (active); in assay [8], 8.41 µM (active).

In the case of `CC1(C)S[C@@H]2[C@H](NC(=O)[C@H](N)c3ccccc3)C(=O)N2[C@H]1C(=O)O`, the Potency result in [1], in [2], in assay [3], in [4], in assay [5] and in assay [6] was “inactive” throughout. Moreover, the Potency result in [7] and in [8] was “inactive” each time.

As for `CC(N)C(=O)OC(C)(C)Cc1ccc(Cl)cc1` (stereo not drawn), the Potency result in [1], in [2], in assay [3], in [5], in assay [6] and in assay [7] was “inactive” each time. Moreover, in assay [8], the Potency entry was “inactive”.

As to `O=C(O)/C=C\C(=O)O`, the Potency entry in assay [1], in assay [2], in assay [3], in [4], in assay [5] and in assay [6] was “inactive” each time. The Potency result in assay [7] and in assay [8] was “inactive” throughout.

As to `Cc1c(Nc2ncccc2C(=O)O)cccc1C(F)(F)F`, the Potency entry in assay [1], in assay [2], in assay [3], in assay [4], in assay [6] and in assay [7] was “inactive” each time. Further, the Potency entry in assay [8] is “inactive”.

For `Cc1c(N)c(=O)n(-c2ccccc2)n1C`, the Potency result in assay [1], in assay [2], in assay [3], in assay [4], in [5] and in assay [6] was “inactive” throughout. The Potency result in [7] and in assay [8] was “inactive” in each case.

With `Clc1ccccc1-c1nc(-c2ccncc2)no1`, the Potency entry in assay [1], in [3], in [5], in assay [6], in assay [7] and in assay [8] was “inactive” each time.

Consider `Cc1c(C(=O)O)c(O)cc2c1C(=O)c1c(O)c([C@@H]3O[C@H](CO)[C@@H](O)[C@H](O)[C@H]3O)c(O)c(O)c1C2=O`, for which the Potency entry in assay [10] and in assay [7] was “inactive” in each case.

On to `C#C[C@]1(O)CC[C@H]2[C@@H]3CCc4cc(O)ccc4[C@H]3CC[C@@]21C`, for which, in [4], the Potency is 24.6 µM (active). Further, the Potency result in assay [5], in [6] and in [7] was “inactive” in each case.

With `Nc1cc(-c2ccncc2)c[nH]c1=O`, the Potency result in assay [2], in assay [3], in [4], in assay [5], in assay [6] and in assay [7] was “inactive” in each case. Also, the Potency result in assay [8] was “inactive”.

With `O=C(CS)Nc1ccccc1`, the Potency entry in assay [2], in assay [3], in assay [4], in [5] and in assay [7] was “inactive” each time. Besides, the Potency in assay [6] is 16.8 µM (active); in assay [8], 21.1 µM (active).

For `COc1ccc(-c2cc(=S)ss2)cc1`, the Potency result in assay [1], in assay [3], in assay [10], in [5], in assay [6] and in [7] was “inactive” throughout. For the same compound, in [8], the Potency result was “inactive”.

Consider `COC(=O)C1=C(C)NC(C)=C(C(=O)OCC(C)=O)C1c1ccccc1[N+](=O)[O-]` (stereo not drawn), for which the Potency result in [1], in assay [3], in [7] and in assay [8] was “inactive” in each case.

`[O-][n+]1ccccc1SSc1cccc[n+]1[O-]`: the Potency in assay [2] was 0.12 µM (active); in assay [3], 0.517 µM (active); in assay [4], 0.338 µM (active); in assay [10], 0.0731 µM (active); in assay [5], 0.184 µM (active); in assay [6], 11.6 µM (active). The Potency in assay [9] was 1.15 µM (active).

As to `C#CC1(O)CC[C@H]2[C@@H]3CCC4=CCCC[C@@H]4[C@H]3CC[C@@]21C` (stereo partly drawn), the Potency result in [1], in assay [3], in [6], in assay [7] and in assay [8] was “inactive” throughout. In assay [5], the Potency was 21.1 µM (active).

Consider `O=Cc1ccc(O)c(O)c1O`, for which the Potency result in [2], in assay [4], in assay [5], in [6], in assay [7] and in [8] was “inactive” throughout.

With `O=c1[nH]c2ccccc2n1CCCN1CCN(C(c2ccccc2)c2ccccc2)CC1`, in assay [4], the Potency is 15.5 µM (active). Moreover, the Potency result in assay [5], in assay [6] and in [7] was “inactive” throughout.

`NC(=O)C(c1ccccc1)(c1ccccc1)[C@@H]1CCN(CCc2ccc3c(c2)CCO3)C1`: the Potency result in [1], in assay [2], in assay [10], in assay [5], in assay [6] and in assay [7] was “inactive” each time. Also, the Potency entry in assay [8] was “inactive”.

For `CC(C)OC(=O)c1cc(C(=O)OC(C)C)cc([N+](=O)[O-])c1`, the Potency result in assay [1], in assay [3], in assay [4], in assay [10], in assay [5] and in assay [6] was “inactive” throughout. Moreover, the Potency result in assay [7] and in assay [8] was “inactive” each time.

In the case of `Oc1c(Br)cc(Br)c2cccnc12`, the Potency in assay [2] was 27.6 µM (active); in assay [4] it was 15.5 µM (active); in assay [5], 21.1 µM (active); in assay [9], 26.1 µM (active). Moreover, in [6], the Potency result was “inactive”.

For the compound `Nc1ccc(O)c([N+](=O)[O-])c1`, the Potency entry in assay [3], in assay [4], in assay [5], in [6], in assay [7] and in [8] was “inactive” throughout.

As to `CCCC(=O)OC[C@@H](OC(=O)CCC)[C@@H](OC(=O)CCC)[C@H](Cn1c2nc(=O)[nH]c(=O)c-2nc2cc(C)c(C)cc21)OC(=O)CCC`, in [2], the Potency was 27.6 µM (active). For the same compound, the Potency result in assay [5], in assay [6] and in [7] was “inactive” each time.

As to `Cc1cc(O)c2ccccc2c1O`, in assay [5], the Potency is 26.6 µM (active). Moreover, the Potency entry in [6] is “inactive”.

Consider `c1ccc(CCNc2nc(-c3ccccc3)cs2)cc1`, for which the Potency result in assay [1], in assay [3], in assay [5], in [6], in [7] and in assay [8] was “inactive” in each case.

`CN(C)c1ccc(C(=C2C=CC(=[N+](C)C)C=C2)c2ccccc2)cc1`: the Potency in assay [2] was 0.174 µM (active); in [3], 0.075 µM (active); in [4], 0.0347 µM (active); in assay [5] it was 0.106 µM (active); in [6] it was 23.7 µM (active); in assay [7], 0.473 µM (active). Also, the Potency is 0.0944 µM (active) in assay [8] and 0.657 µM (active) in [9].

For the compound `COC(=O)C1=C(C)NC(C)=C(C(=O)OCC(C)C)C1c1ccccc1[N+](=O)[O-]` (stereo not drawn), the Potency in assay [4] was 24.6 µM (active). Besides, the Potency result in assay [5], in [6] and in assay [7] was “inactive” in each case.

`CN(C)c1ccc(N=NS(=O)(=O)O)cc1`: the Potency result in [3], in assay [4], in [5], in assay [6], in assay [7] and in [8] was “inactive” throughout.

With `O=C1CN(/N=C/c2ccc([N+](=O)[O-])o2)C(=O)N1`, the Potency entry in [1], in assay [3], in assay [4], in [10], in [6] and in [7] was “inactive” in each case.

Turning to `CCCSc1ccc2nc(NC(=O)OC)[nH]c2c1`, the Potency in assay [1] was 1.19 µM (active); in assay [2], 2.76 µM (active); in [4], 0.872 µM (active); in assay [5], 0.668 µM (active); in assay [9], 2 µM (active). The Potency entry in assay [6] and in [7] was “inactive” each time.

Take `Nc1ccc([N+](=O)[O-])cc1O`: the Potency result in [3], in assay [7], in assay [8] and in assay [9] was “inactive” each time.

As for `Nc1nc2ccc([N+](=O)[O-])cc2s1`, the Potency entry in assay [1], in [10], in assay [5], in assay [6], in assay [7] and in assay [8] was “inactive” each time. In addition, in [4], the Potency was 25.2 µM (active).

Consider `O=c1cc(-c2ccccc2)oc2ccccc12`, for which the Potency result in assay [1], in assay [3], in assay [10], in assay [5], in assay [6] and in [8] was “inactive” in each case.

Regarding `CCCCCCOc1ccccc1C(N)=O`, the Potency result in assay [1], in [3], in assay [10], in assay [5], in assay [6] and in assay [7] was “inactive” throughout. Besides, the Potency entry in [8] was “inactive”.

On to `COc1cc(NC(C)CCCN)c2ncccc2c1` (stereo not drawn), for which the Potency result in [1], in assay [5], in [6] and in assay [7] was “inactive” each time. In addition, the Potency in assay [4] is 24.6 µM (active).

Turning to `Cc1nc2ccccc2n1Cc1ccc(Cl)cc1`, the Potency entry in assay [3], in assay [5], in [6] and in [7] was “inactive” each time. Besides, the Potency in assay [4] is 3.47 µM (active).
